The list is not random: actives were taken first. Their share in the collection is about 1.6%.
Glyco luc inh: increase of ERlucT glycosylation luciferase signal, primary screen, N-linked glycosylation inhibitor project, D54 ERlucT cells, luminescence, set 2. D54 ERlucT glycosylation luciferase reporter, 24 h; percent of 100 nM tunicamycin response. reporter increase, % at 12.5 µM. 360,000 compounds, 0.23% hits. AID 588692, 2011;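 active means mean luciferase reporter signal, scaled so untreated is 0 and the glycosylation-blocking control 100, at or above a set limit in every replicate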;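 further: luciferase carries N-glycosylation sites so blocking glycosylation raises the light; 0% = median of neutral control wells and 100% = median of 100 nM tunicamycin wells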
RAD54 inh: inhibitors of human RAD54 branch migration, primary screen, biochemical, fluorescence, single point; RAD54 Holliday junction branch migration, FAM/BHQ fluorescence; DNA repair and recombination protein RAD54-like (Homo sapiens), Q92698; inhibition, % at 10.4 µM; AID 602329, 2012; 360,000 compounds, 0.14% hits;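 active means mean normalized replicate activity at least 40 and at least half of replicates scoring 40 or more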;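 further: 0% = median of neutral control wells and 100% = median of positive control wells; inhibitors cause a drop in the FAM fluorescence signal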
Myeloid diff 2: induction of myeloid progenitor differentiation, primary screen, cell-based, flow cytometry, MLPCN library; AID 624256, 2012; ER-HoxA9 myeloid progenitors, lysozyme-GFP differentiation; calls only at 10 µM; 360,000 compounds, 1% hits;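 active means normalized GFP-positive differentiation at or above the plate's own cutoff, the solvent-only control mean plus 3 SD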;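 further: cells exposed to compound for four days before flow analysis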
ABCB6 inh MLPCN: ABCB6 transporter inhibitors, primary screen, K562-ABCB6 cells, flow cytometry, MLPCN library; K562-ABCB6 porphyrin accumulation, 1 h; stronger effect = lower value; ATP-binding cassette sub-family B member 6 (Homo sapiens), Q9NP58; 360,000 compounds, 0.19% hits; fluorescence ratio to DMSO, % at 10 µM;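 active means fluorescence ratio to DMSO below 75%, the collection mean minus 3 SD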;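 further: signal is porphyrin accumulated inside mitochondria; 100% equals median channel fluorescence of DMSO control wells; lower ratio means ABCB6 inhibition with less porphyrin fluorescence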
Vif imaging: HIV Vif self-association inhibitors, primary screen, imaging, HEK293T, single point; HEK293T cells, Vif self-association by quenched fluorescence, 24 h; inhibition, % at 7.49 µM; 340,000 compounds, 0.35% hits; in the data active means inhibition above about 50%, passing the limit was not always enough
Numbers without * were called inactive; i = inactive; ? = inconclusive; nt = no result given; + = active, no number.

SMILES | Glyco luc inh | RAD54 inh | Myeloid diff 2 | ABCB6 inh MLPCN | Vif imaging
CCNC(=O)C[C@@H]1CC[C@H]2[C@@H](COC[C@H](O)CN2Cc2ccccc2F)O1 | nt | 5 | nt | nt | nt
O=c1[nH]c(=O)n([C@H]2C[C@H](O)[C@@H](CO)O2)cc1F | -2 | 6 | ? | 93 | 4
C[C@@H]1CCCCO[C@@H](CN(C)C(=O)Nc2ccc3c(c2)OCO3)[C@@H](C)CN([C@H](C)CO)C(=O)c2cc(NC(=O)NC3CCCCC3)ccc2O1 | nt | -21 | nt | nt | nt
COc1ccc(C2CC(c3ccncc3)=NN2c2ccc(S(N)(=O)=O)cc2)cc1 (stereo unspecified) | 8 | -2 | + | 135 | 93*
C[C@@H]1CCCCO[C@@H](CN(C)C(=O)CCC(F)(F)F)[C@H](C)CN([C@@H](C)CO)C(=O)c2cc(NS(=O)(=O)c3ccccc3)ccc2O1 | nt | -1 | nt | nt | nt
C/C=C/c1ccc2c(c1)O[C@H](CN(C)C(=O)c1cccc(F)c1)[C@@H](C)CN([C@H](C)CO)S2(=O)=O | nt | -9 | nt | nt | nt
CCOC(=O)c1c(-c2ccc(C)cc2)csc1NC(=O)/C(C#N)=C/c1ccc(O)c(OC)c1 | 7 | nt | + | 480 | 4
COc1ccc(CCNC(=O)c2cc(-c3ccco3)on2)cc1OC | 63* | -18 | i | 95 | -4
CCSC1=N/C(=C\C=C2/Oc3ccccc3N2CC)C(=O)S1 | -2 | -24 | + | 221 | 0
NNC(=O)c1csc(-c2cccc(C(F)(F)F)c2)n1 | 2 | nt | + | 102 | 2
C=CCn1c(C)c(/C=C/c2cc[n+](C)cc2)c2ccccc21 | 1 | i | + | i | nt
C[C@@H](NC(=O)C[C@@H]1C[C@H]2c3cc(NC(=O)c4cccnc4)ccc3O[C@H]2[C@H](CO)O1)c1ccccc1 | nt | 2 | nt | nt | nt
Cc1noc(C)c1NC(=O)N(C)C[C@@H]1OCCCC[C@@H](C)Oc2ccc(NS(=O)(=O)c3ccc(F)cc3)cc2C(=O)N([C@H](C)CO)C[C@@H]1C | nt | 2 | nt | nt | nt
O=C(NCc1cccnc1)c1cccc(NS(=O)(=O)c2ccc(Br)cc2)c1 | 20 | -18 | nt | 99 | 4
CCC(=O)N1[C@@H]2Cn3c(ccc(-c4ccc(F)cc4)c3=O)[C@H]1[C@@H](C(=O)N(C)C)[C@@H]2CO | nt | -2 | nt | nt | nt
CC(=O)Nc1sc(C)c(C)c1C(=O)OCC(=O)Nc1cccc(C)c1 | 66* | -10 | i | 97 | -8
CCCCCC/C=N/Nc1nnc(Cc2ccc(OC)c(OC)c2)c(=O)[nH]1 | 1 | -3 | + | 101 | 5
CCc1c(C)nc(SCC(=O)NNC(=O)c2ccco2)[nH]c1=O | -1 | -6 | + | 104 | -4
C[C@@H]1CN([C@@H](C)CO)C(=O)c2ccccc2-c2ccccc2CO[C@@H]1CN(C)Cc1ccc2c(c1)OCO2 | nt | -7 | nt | nt | nt
CN1C(=O)CC(c2cn(Cc3ccccc3)c3ccccc23)C1=O (stereo unspecified) | -3 | nt | + | 107 | 12
Oc1ccccc1/C=N/Nc1cccc2cccnc12 | -6 | 6 | + | 100 | 0
CN1c2ccccc2C(C)(C)C12C=Nc1c(ccc3ccccc13)O2 (stereo unspecified) | -1 | nt | i | 103 | 5
CCOc1ccccc1CNn1nnnc1N | 1 | -3 | + | 101 | -3
C[C@H](CO)N1C[C@H](C)[C@@H](CN(C)S(=O)(=O)c2cccs2)OCCCC[C@H](C)Oc2ccc(NC(=O)CCCN(C)C)cc2C1=O | nt | -3 | nt | nt | nt
COC(=O)c1ccc(NC(=O)C(=O)N2CCN(C(=S)Nc3cccc(OC)c3)CC2)cc1 | 0 | -6 | i | 101 | -6
C[C@H]1CN([C@@H](C)CO)C(=O)c2cc(C3=CCCCC3)cnc2O[C@@H]1CN(C)C(=O)Nc1ccccc1 | nt | -7 | nt | nt | nt
CCCNC(=O)N1[C@H](CO)[C@@H]2c3ccccc3N(C(=O)c3ccc(F)cc3)C[C@@H]21 | nt | 5 | nt | nt | nt
CN1[C@H](CO)[C@@H]2c3ccccc3N(C(=O)c3ccc(F)cc3)C[C@@H]21 | nt | -2 | nt | nt | nt
COc1ccc(-c2ccc(C#N)c(SCC(=O)NCc3ccco3)n2)cc1OC | 4 | 2 | i | 103 | -5
C[C@@H]1CN([C@H](C)CO)S(=O)(=O)c2ccc(C#Cc3ccccc3F)cc2O[C@@H]1CN(C)C | nt | 0 | nt | nt | nt
